Measurements taken from the supplement of paper PMC7366291.
Structures can show the parent of a compound that is named as a salt. ± gives the standard deviation or the standard deviation of the averaged measurements.

Tests used:
Conditions in all cases: 25 µM; exposure: 24-48 hpf
[1] = system: Danio rerio Tg(wt1b:EGFP) embryo, pronephros; experiment: glomerular separation, fold change vs DMSO control; higher = glomeruli further apart (abnormal)
In short: (§1)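 Dechorionated Tg(wt1b:EGFP) zebrafish embryos were kept from 24 to 48 hpf at 28.5°C in HEPES-buffered E3 containing 0.003% PTU, 0.5% DMSO and 25 μM compound. The pronephroi were then imaged from the dorsal side in agarose-filled 96-well plates at 470 nm with 10 z-slices, and 16 reference points were placed by hand on maximum projections in Fiji so that a macro could calculate distances and angles. Values lying more than 2 SD from the mean of a feature were discarded. Every feature is given as a fold change against the mean of DMSO-treated embryos from the same day.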

[2] = system: Danio rerio Tg(wt1b:EGFP) embryo, pronephros; experiment: glomerular width (mean of left and right), fold change vs DMSO control; higher = wider glomerulus
In short: as §1

[3] = system: Danio rerio Tg(wt1b:EGFP) embryo, pronephros; experiment: fraction of imaged embryos annotated as normal kidney; higher = less nephrotoxic; extreme values may be limits of the assay
In short: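 Dechorionated Tg(wt1b:EGFP) zebrafish embryos were incubated with 25 μM compound in 0.5% DMSO, 5 mM HEPES-buffered E3 and 0.003% PTU from 24 to 48 hpf at 28.5°C. Pronephroi were then imaged by widefield fluorescence, and the fraction of embryos per treatment assigned by hand to the normal-kidney category is given.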

[4] = system: Danio rerio Tg(wt1b:EGFP) embryo, pronephros; experiment: pronephric angle neck segment to proximal convoluted tubule (mean of left and right), fold change vs DMSO control; higher = larger pronephric angle
In short: as §1

| Compound | glomerular separation [1] | glomerular width [2] | fraction of imaged embryos annotated as normal kidney [3] | pronephric angle neck segment [4] |
| --- | --- | --- | --- | --- |
| C[C@]12CCC(=O)C=C1CC[C@@H]1[C@@H]2[C@@H](O)C[C@@]2(C)[C@H]1CC[C@]2(O)C(=O)CO [Hydrocortisone base] | 1.25 ± 0.65 | 1.16 ± 0.081 | 0.5 | 0.95 ± 0.064 |
| CC(CN(C)C)CN1c2ccccc2Sc2ccccc21 (configuration not stated) [Trimeprazine tartrate] | 0.739 ± 0.27 | 0.9878 ± 0.0068 | 0.833 | 1.01 ± 0.0053 |
| O=C1CCc2cc(OCCCCc3nnnn3C3CCCCC3)ccc2N1 [Cilostazol] | 1.05 ± 0.38 | 1 ± 0.023 | 0.75 | 0.994 ± 0.05 |
| Nc1ccc(O)c(C(=O)O)c1 [Mesalamine] | 1.23 ± 0.36 | 0.956 ± 0.032 | 0.917 | 0.971 ± 0.018 |
| CN(C)CCC(c1ccc(Cl)cc1)c1ccccn1 (configuration not stated) [Chlorpheniramine maleate] | 1.56 ± 0.77 | 1.04 ± 0.042 | 0.667 | 0.969 ± 0.0027 |
| CC(CNC1CCCCC1)OC(=O)c1ccccc1 (configuration not stated) [Hexylcaine hydrochloride] | 0.859 ± 0.46 | 0.937 ± 0.014 | 0.857 | 1.09 ± 0.14 |
| CCCOc1ccccc1-c1nc2[nH]nnc2c(=O)[nH]1 [Zaprinast] | 1.56 ± 0.95 | 0.99 ± 0.074 | 0.727 | 1.08 ± 0.12 |
| CCC[C@@H]1C[C@@H](C(=O)N[C@@H]([C@H]2O[C@H](SC)[C@H](O)[C@@H](O)[C@H]2O)[C@@H](C)O)N(C)C1 [Lincomycin hydrochloride] | 0.865 ± 0.33 | 0.984 ± 0.037 | 0.917 | 0.9548 ± 0.0043 |
| C[C@]12CC[C@H]3C(=CCc4cc(O)ccc43)[C@@H]1CCC2=O [Equilin] | 1.59 ± 0.67 | 0.988 ± 0.038 | 0.25 | 1.17 ± 0.015 |
| O=C(O)c1ccccc1C(=O)Nc1ccc(S(=O)(=O)Nc2nccs2)cc1 [Phthalylsulfathiazole] | 0.926 ± 0.31 | 1.02 ± 0.015 | 0.833 | 0.943 ± 0.071 |
| Nc1ccc(C(=O)NCC(=O)O)cc1 [Aminohippuric acid] | 0.88 ± 0.41 | 0.993 ± 0.03 | 0.917 | 0.991 ± 0.018 |
| CCCN(CCC)C(=O)C(CCC(=O)O)NC(=O)c1ccccc1 (configuration not stated) [Proglumide] | 0.949 ± 0.28 | 1.07 ± 0.049 | 0.917 | 1.037 ± 0.006 |
| c1ccc(CC2=NCCN2)cc1 [Tolazoline hydrochloride] | 0.955 ± 0.4 | 1.03 ± 0.053 | 0.667 | 0.949 ± 0.013 |
| O=C(NC(Cc1cc(=O)[nH]c2ccccc12)C(=O)O)c1ccc(Cl)cc1 (configuration not stated) [Rebamipide] | 0.748 ± 0.25 | 0.942 ± 0.061 | 0.917 | 0.972 ± 0.034 |
| CCCc1nn(C)c2c(=O)[nH]c(-c3cc(S(=O)(=O)N4CCN(C)CC4)ccc3OCC)nc12 [Sildenafil] | 1.12 ± 0.37 | 0.928 ± 0.045 | 1 | 0.9607 ± 0.0012 |
| C=CC[N@@+]12CC[C@@]34c5ccccc5N5/C=C6/[C@H]7C[C@H]8[C@@]9(CC[N@@+]8(CC=C)C/C7=C/CO)c7ccccc7N(/C=C(/[C@@H](C[C@@H]31)/C(=C\CO)C2)[C@H]54)[C@@H]69 [Alcuronium chloride] | 1.23 ± 0.57 | 1.03 ± 0.052 | 0.833 | 0.958 ± 0.03 |
| COc1ccc2[nH]cc(CCNC(C)=O)c2c1 [Melatonin] | 0.974 ± 0.26 | 0.989 ± 0.026 | 0.917 | 1.02 ± 0.056 |
| CCOC(=O)/C=C(C)/C=C/C=C(C)/C=C/c1c(C)cc(OC)c(C)c1C [Etretinate] | 0.794 ± 0.27 | 0.831 ± 0.034 | 1 | 1.093 ± 0.01 |
| NC12CC3CC(CC(C3)C1)C2 [Adamantamine fumarate] | 0.809 ± 0.31 | 1.07 ± 0.033 | 0.917 | 1.03 ± 0.013 |

| Compound | glomerular separation [1] | glomerular width [2] | fraction of imaged embryos annotated as normal kidney [3] | pronephric angle neck segment [4] |
| --- | --- | --- | --- | --- |
| Cc1cn[nH]c1 [Fomepizole] | 0.953 ± 0.37 | 1.0458 ± 0.00026 | 0.917 | 1.01 ± 0.018 |
| C[C@H]1C[C@@H]2[C@H]([C@@H](O)C[C@@]3(C)[C@H]2CC[C@]3(O)C(=O)CO)[C@@]2(C)C=CC(=O)C=C12 [Methylprednisolone, 6-alpha] | 1.11 ± 0.4 | 1.21 ± 0.11 | 0.833 | 1.06 ± 0.088 |
| CNC(=C[N+](=O)[O-])NCCSCc1ccc(CN(C)C)o1 [Ranitidine hydrochloride] | 0.923 ± 0.34 | 0.941 ± 0.074 | 0.667 | 1.1 ± 0.051 |
| CN(C)CCOC(c1ccc(Cl)cc1)c1ccccn1 (configuration not stated) [Carbinoxamine maleate salt] | 0.746 ± 0.34 | 0.999 ± 0.048 | 0.9 | 1.01 ± 0.026 |
| Nc1c2c(nc3ccccc13)CCCC2 [Tacrine hydrochloride] | 1.09 ± 0.33 | 1.01 ± 0.029 | 0.833 | 1.03 ± 0.042 |
| Clc1ccc2c(c1)CCc1cccnc1C2=C1CCNCC1 [Desloratadine] | 0.811 ± 0.28 | 0.94 ± 0.011 | 0.917 | 1.06 ± 0.044 |
| COC(=O)[C@H]1[C@H]2C[C@@H]3c4[nH]c5cc(OC)ccc5c4CCN3C[C@H]2C[C@@H](OC(=O)c2cc(OC)c(OC)c(OC)c2)[C@@H]1OC [Reserpine] | 0.705 ± 0.29 | 0.995 ± 0.061 | 0.917 | 1.0157 ± 3.5e-05 |
| NC[C@H]1O[C@H](O[C@H]2[C@H](O)[C@@H](O[C@H]3O[C@H](CO)[C@@H](O)[C@H](N)[C@H]3O)[C@H](N)C[C@@H]2N)[C@H](N)C[C@@H]1O [Tobramycin] | 1.49 ± 0.73 | 0.94 ± 0.056 | 0.583 | 1.01 ± 0.011 |
| C[C@H](CS)C(=O)N1CCC[C@H]1C(=O)O [Captopril] | 1 ± 0.45 | 1.01 ± 0.042 | 1 | 1.02 ± 0.09 |
| NC(N)=Nc1nc(CSCC/C(N)=N/S(N)(=O)=O)cs1 [Famotidine] | 1.11 ± 0.48 | 0.98 ± 0.038 | 0.833 | 0.9801 ± 0.0036 |
| Cc1cc(-n2c(=O)[nH]c(=O)n(C)c2=O)ccc1Oc1ccc(SC(F)(F)F)cc1 [Toltrazuril] | 1.34 ± 0.62 | 0.8688 ± 0.0053 | 0.5 | 1.09 ± 0.045 |
| Nc1nc2n[nH]nc2c(=O)[nH]1 [Azaguanine-8] | 0.905 ± 0.36 | 1 ± 0.058 | 0.833 | 0.984 ± 0.02 |
| Cc1ccccc1OCC(O)CO (configuration not stated) [Mephenesin] | 1.06 ± 0.57 | 1.01 ± 0.012 | 0.917 | 0.993 ± 0.033 |
| COc1ccc(CN2CCN(C(c3ccc(F)cc3)c3ccc(F)cc3)CC2)c(OC)c1OC [Lomerizine hydrochloride] | 0.888 ± 0.33 | 0.9746 ± 0.0083 | 0.583 | 0.99 ± 0.019 |
| COc1c(O[C@@H]2O[C@H](CO)[C@@H](O)[C@H](O)[C@H]2O)cc2c(c1OC)-c1ccc(SC)c(=O)cc1[C@@H](NC(C)=O)CC2 [Thiocolchicoside] | 1.03 ± 0.41 | 0.909 ± 0.018 | 0.833 | 0.932 ± 0.027 |
| CCN(CC)CCNC(=O)COc1ccc(OC)cc1 [Mefexamide hydrochloride] | 1.52 ± 0.84 | 0.916 ± 0.021 | 0.833 | 1.07 ± 0.086 |
| CCCCCCNC(=O)n1cc(F)c(=O)[nH]c1=O [Carmofur] | 8.71 ± 3.1 | 0.552 ± 0.03 | 0 | 1.72 ± 0.072 |
| Nc1nc(=O)c2nc(CNc3ccc(C(=O)N[C@@H](CCC(=O)O)C(=O)O)cc3)cnc2[nH]1 [Folic acid] | 0.808 ± 0.29 | 0.941 ± 0.044 | 0.636 | 1.04 ± 0.014 |
| c1ccc2c(c1)CCCC2C1=NCCN1 (configuration not stated) [Tetrahydrozoline hydrochloride] | 0.793 ± 0.31 | 1.06 ± 0.027 | 1 | 0.98 ± 0.042 |
